About 20,000 (21%) of roughly 96,000 compounds were called active. Not all results are given here. Unmarked numbers belong to inactive results.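 Rule for the calls: active = CYP2C19 inhibition above a set limit at 5 µM in the primary screen (cut at about 50% in these data); inactive = the rest.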

This test deals with Cytochrome P450 2C19 (Homo sapiens) (UniProt P33261). Put plainly: blockers of cytochrome P450 2C19 activity – biochemical, luminescence, ADME assay, primary screen (AID 778).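 Note: plate controls were negative control wells for no effect and 2.5 mM tranylcypromine positive control for full effect.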 Particulars: CYP2C19 Supersomes, luciferin-H EGE luminescence, 30 min; at 5 µM; hits give high values.
Sequence of Cytochrome P450 2C19 (Homo sapiens) (P33261 whole entry, looked up): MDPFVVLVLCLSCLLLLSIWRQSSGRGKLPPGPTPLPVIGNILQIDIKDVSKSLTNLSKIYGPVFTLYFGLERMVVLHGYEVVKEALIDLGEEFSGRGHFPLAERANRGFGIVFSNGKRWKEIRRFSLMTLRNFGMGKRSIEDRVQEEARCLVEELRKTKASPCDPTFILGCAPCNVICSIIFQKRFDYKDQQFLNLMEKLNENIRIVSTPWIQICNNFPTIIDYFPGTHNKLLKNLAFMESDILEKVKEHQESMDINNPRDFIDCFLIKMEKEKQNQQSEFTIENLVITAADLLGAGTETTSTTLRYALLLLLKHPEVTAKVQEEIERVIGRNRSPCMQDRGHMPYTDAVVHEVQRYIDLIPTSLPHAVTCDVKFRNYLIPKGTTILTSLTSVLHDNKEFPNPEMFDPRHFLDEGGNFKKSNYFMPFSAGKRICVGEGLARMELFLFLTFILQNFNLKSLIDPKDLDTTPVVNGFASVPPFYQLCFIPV
Regarding `FC(F)(F)c1cc(-c2cccs2)nc(NCc2ccco2)n1`, the inhibition is 20.5%. With `C/C=C/C(=O)OCC(=O)Nc1ccc(F)cc1Cl`, the inhibition is 16.4%. Regarding `Cn1nc(-c2ccccc2)c(-c2nc(-c3ccc(Cl)cc3)no2)c1Cl`, the inhibition was -16.4%.

Take `CCCCC(=O)Nc1nc(C)c(-c2csc(Nc3ccc(Cl)cc3)n2)s1`: the inhibition was 45.9%. For `Cc1cc(N2C(=O)C(=O)/C(=C(/O)c3ccc(Cl)cc3)C2c2cccc(Br)c2)no1` (stereo not given), the inhibition was -6.1%. With `COC(=O)c1cn(CC(=O)NCc2cccs2)c2ccccc12` the figure was 71.1% (active).

Consider `Cc1noc(C)c1S(=O)(=O)N(CC(=O)NCc1ccc(Cl)cc1)c1ccc2c(c1)OCO2`, for which the inhibition is 72.8% (active). Turning to `COc1ccc(N2CCN(C3CC(=O)N(c4ccc5c(c4)OCCO5)C3=O)CC2)cc1` (stereo not given), the inhibition is 9.7%. Turning to `Cc1ccc(C(=O)OCC(=O)NCc2ccc3c(c2)OCO3)s1`, the inhibition is 64% (active).

For `C/C(=N\NC(=O)c1nc(C)cc(C)n1)c1ccccc1`, the inhibition is -4%. In the case of `CC1CN(C2CCCCC2)c2nc3c(c(=O)n(C)c(=O)n3C)n2C1` (stereo not given), the inhibition was 29.5%. Take `CC(C)(C)c1cc2cccnc2n1Cc1cccc(F)c1`: the inhibition is 14.8%. `COc1ccc2c(c1)CCc1c(C(=O)Nc3c(C)n(C)n(-c4ccccc4)c3=O)noc1-2`: the inhibition was 25.7%. Turning to `Cc1ccn(C(CC(=O)c2ccc(Br)cc2)C(=O)O)n1` (stereo not given), the inhibition is -25.7%. With `COc1ccc(-n2c(SCC(=O)OC(C)C)nnc2-c2ccccn2)cc1` the figure was 12%; with `CC1(C)CC(=O)C=C(NCCCNC2CCCCC2)C1`, 9.8%; with `N#CC1=C(SCc2ccc(C#N)cc2)N=C(N)C(c2nc(-c3ccccc3)cs2)C12CCCCC2` (stereo not given), 92.9% (active). For `COc1ccc(C(=O)N(Cc2ccc(N(C)C)cc2)C2CCS(=O)(=O)C2)cc1` (stereo not given), the inhibition is 8.9%. Consider `CC(C)OCCCNc1nc2c(c(=O)n(Cc3ccccc3F)c(=O)n2C)n1C`, for which the inhibition is 42.7%. Regarding `COC(=O)NC1(C(F)(F)F)NC(=O)N(C2CCCCC2)C1=O` (stereo not given), the inhibition is 7.3%.

Take `CC(C)COC(=O)c1ccc(NC(=O)C2C3C=CC(C3)C2C(=O)O)cc1` (stereo not given): the inhibition was 54.2% (active).

As for `CCCn1c(SCC(N)=O)nnc1C(C)C`, the inhibition is -9.9%. With `CC(C(=O)O)N1C(=O)c2cccc3cccc1c23` (stereo not given), the inhibition is -13.8%.

On to `O=C(NCc1cccnc1)c1cccnc1Sc1ccc(Cl)cc1`, for which the inhibition was 48.3%. The result for `COc1cc(-c2nn3c(-c4cccc(C)c4)nnc3s2)cc(OC)c1OC` reads 79.2% (active). The result for `CS(=O)(=O)N(C(=O)NC(=O)NC1CCS(=O)(=O)C1)C1CCCCC1` (stereo not given) reads -6.1%; that for `Cc1ccc(CCn2c3c(c4ccccc42)CN(C)CC3)cn1`, 7.8%; that for `Cc1ccc2nc(S(=O)(=O)O)[nH]c2c1`, -14.4%. `Cc1c(C#N)c2ncn(CC#N)c(=O)c2n1-c1ccccc1`: the inhibition is -12.1%. Turning to `CCOC(=O)c1cc(NC(=O)c2ccc(Cl)cc2)c(=O)oc1-c1ccccc1`, the inhibition was 6.8%. `O=C(Nc1ccc(N2CCN(C(=O)c3ccccc3)CC2)c(Cl)c1)c1cccnc1`: the inhibition is 22.7%. On to `CC1(C)CC(=O)C(C2=NC(C)(C)Cc3ccccc32)=C(O)C1`, for which the inhibition is 13.7%. With `CCOc1ccc(NC(=O)C2CC(=O)N=C(N)S2)cc1` (stereo not given), the inhibition is -0.4%. For `CCOc1ccc(-c2c(C)n([O-])c3c([n+]2=O)CCCC3)cc1`, the inhibition was 9.2%. With `Cc1[nH]n(-c2cccc(Cl)c2)c(=O)c1/C=N/n1c(C)nc2ccccc2c1=O` the figure was 20.6%; with `CCCC(=O)N(CCc1ccccc1)Cc1nc2ccccc2c(=O)[nH]1`, 53.5% (active); with `COc1ccccc1OCCC(=O)OCC(=O)NC(=O)NC(C)(C)C`, 14.2%. On to `CCOc1ccc2cc(C#N)c(SCC(=O)OC)nc2c1`, for which the inhibition was 4.1%. Consider `Cn1nnc(NC(=O)CSc2ncn[nH]2)n1`, for which the inhibition was -2%. Consider `CC(=O)c1cc2c(cc1N)OCO2`, for which the inhibition was 5.3%. Take `Cc1cc(=O)oc2ccc(OCC(=O)O)cc12`: the inhibition is 3.3%. For the compound `Cn1cc(CCC(=O)NCc2ccc3c(c2)OCO3)c2ccccc21`, the inhibition was 93.8% (active). As for `O=C(Cn1cncn1)N/N=C/c1c2ccccc2cc2ccccc12`, the inhibition is 80% (active).

Consider `O=C(CSc1nc2c(cnn2-c2ccc(F)cc2)c(=O)[nH]1)N1CCCCCC1`, for which the inhibition was 2.3%. As for `CCCc1ccc(OCC(=O)NNC(=S)NC(=O)c2ccco2)cc1`, the inhibition was 8.7%.

`CCCCc1nc(NCCN)c(C#N)c2c1CSC(C)(C)C2`: the inhibition was 25.3%. The result for `COc1ccccc1-c1n[nH]c2c1[C@H](C)CC[C@H]2C(C)C` reads 21%. On to `Cc1ccc(C2=NN(C)c3nc4ccccc4n3C2)cc1`, for which the inhibition is 12.8%.

Take `CCOc1ccc(C(=O)Nc2cc(OC)ccc2OC)cc1`: the inhibition is 77% (active).

For `C=C(C)Cn1c(SCC(=O)NCc2ccco2)nc2sc3c(c2c1=O)CCC3`, the inhibition is 7.7%.

For the compound `O=C(c1cccs1)N1CCN(Cc2ccc3c(c2)OCO3)CC1`, the inhibition was 56.9% (active). For `COc1ccccc1-n1cnc2cc(NS(=O)(=O)c3ccccc3)ccc21`, the inhibition was 64.8% (active). Take `Cc1ccccc1NC(=O)c1ccccc1`: the inhibition was -2%. Consider `Cc1ccc(NC(=O)C2CC(c3ccc(F)cc3)=NO2)cc1` (stereo not given), for which the inhibition is 28.2%. For `CC(C)(C)c1ccc(NC(=O)NCc2ccco2)cc1`, the inhibition is 2%. Consider `Nc1nnc(SCCN2C(=O)c3ccccc3S2(=O)=O)s1`, for which the inhibition was 29%. Regarding `CC(C)C(C)NC(=O)COc1ncnc2ccccc12` (stereo not given), the inhibition was 34.6%.

Turning to `Cc1ccc(OC(=O)c2cc3ccccc3o2)cc1`, the inhibition is -12.8%.

As for `O=C(Nc1ccc(Cl)cc1)c1ccsn1`, the inhibition was 25.4%. Consider `C=CCn1c(=N)n(CC(O)COc2ccc(OC)cc2)c2ccccc21` (stereo not given), for which the inhibition was 12.4%.

The record behind these values is PubChem BioAssay AID778 (Sanford-Burnham Center for Chemical Genomics, 2007).
